Hits are enriched below; roughly 7.8% of the tested compounds scored in any of these assays.
Lassa entry inh – inhibitors of Lassa virus binding or cell entry. Lassa virus pseudotype entry inhibition, cell reporter. Potency, µM (top dose mostly 37.9 µM), for inactives: at the highest dose activity change, negative = inhibition, hits mostly inhibitors. 300,000 tested, 1.2% active. AID 540256; calls by dose curve; tested in HEK293 cells; note: potency is the fitted concentration of half-maximal effect; nearly all actives have a fitted effect of over 50% in size
HCMV antiviral – blocks human cytomegalovirus replication. HFF cells, HCMV-luciferase reporter, 72 h; hits give low values. activity change, negative = inhibition, % at 57.5 µM. 410,000 tested, 4.5% active. AID 1259415; in the data active = activity change below about -60%; inconclusive = no clear call, values can overlap the other calls; inactive = above about -39%
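Screen run at 2 compound doses on HFFs infected with reporter HCMV, MOI 1 PFU/cell. Luciferase activity from cell lysates at 72 h post infection gave inhibition relative to buffer-only and Salinomycin wells.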
Marburg entry inh – blocks Marburg virus binding to or entry into cells | Potency, µM (titrated, usually from 37.8 µM), inactives show at the highest dose activity change, negative = inhibition, hits mostly inhibitors | Marburg virus pseudotyped entry inhibition, cell reporter | 300,000 tested, 1.8% active; calls by dose curve; tested in HEK293 cells; note: potency is the fitted concentration of half-maximal effect
Vaccinia Venus – vaccinia inhibition (Venus reporter); Vaccinia virus Venus reporter expression, fluorescence; AID 720580; 330,000 tested, 0.46% active; Potency, µM (highest dose often 36.5 µM), for inactives: at the highest dose activity change, negative = inhibition, usual class: inhibitors; calls by dose curve; tested in A549 cells; note: potency is the fitted concentration of half-maximal effect; nearly all actives have a fitted effect of over 30% in size
VACV mCherry inh – vaccinia inhibition (mCherry reporter); Vaccinia virus mCherry reporter infection, fluorescence; Potency, µM (series often up to 36.5 µM), inactives show at the top dose activity change, negative = inhibition, usual class: inhibitors; 310,000 tested, 0.63% active; AID 720579; calls by dose curve; tested in A549 cells; note: potency is the fitted concentration of half-maximal effect; nearly all actives have a fitted effect of over 35% in size
HCV inh – blocks hepatitis C virus | Huh7.5.1 HCVcc-Cre infection, luciferase reporter, 44 h | Potency, µM (doses to about 41.8 µM), for the others: at the highest dose activity change, negative = inhibition, usual class: inhibitors | 340,000 tested, 3.4% active | AID 651820; active = well fitted inhibition curve with a large enough effect; inconclusive = small, poorly fitted or top-dose-only effect, or another doubt; inactive = no such curve, though single readings can be large or run the other way; note: potency is the fitted concentration of half-maximal effect
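Seed cells (1,000/well) for 4 h; treat with compound and infect with HCVcc-Cre, moi about 0.5. Incubate 44 h, then detect luciferase activity.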
* = called active by the depositor; i = inactive; ? = inconclusive; / = no result given; [ ] = remark or other dose. % is set by controls: 0 for no effect and ±100 for the full control effect.

SMILES	Lassa entry inh	HCMV antiviral	Marburg entry inh	Vaccinia Venus	VACV mCherry inh	HCV inh
COc1cc(NC(=O)Cn2c(=O)n(CC(=O)NCCc3ccc(OC)c(OC)c3)c(=O)c3sccc32)cc(OC)c1	2%[46.1 µM]	?	-20%[46.1 µM]	-14%	-14%	/
CCOc1cc(-c2ccc(OC(=O)c3ccc(OC)cc3)c(OC)c2)cc(=O)c2c(C)oc(C)c12	-29%[46.1 µM]	17	-17%[46.1 µM]	0%	2%	/
COCCCNC(=O)C(=O)NCC(c1ccc2c(c1)OCO2)N1CCOCC1 (stereo not drawn)	9%[46.1 µM]	-113*	/	2%	-6%	/
Cc1ccc(NS(=O)(=O)c2cc(NC(=O)C(C)Oc3ccccc3)ccc2C)c(C)c1 (stereo not drawn)	?	-7	4.6µM*	-28%	-18%	?
CCOc1ccc(NC(=O)c2c(NC(=O)c3ccncc3)sc3c2CCC(C(C)(C)C)C3)cc1 (stereo not drawn)	0%[46.1 µM]	13	1%[46.1 µM]	-3%	-25%	/
O=C(c1cc(C2CC2)nc2ccc(Br)cc12)N1N=C(C(F)F)CC1(O)C(F)F (stereo not drawn)	?	-73*	?	/	/	?
CN(Cc1cnccn1)Cc1nc(Cc2ccccc2Cl)no1	22%[46.1 µM]	-22	-3%[46.1 µM]	-17%	i	7%
COc1ccc(NC(=O)CSc2nc(-c3ccco3)cc(C(F)(F)F)n2)cc1	?	-5	?	-22%	-26%	/
O=C(Nc1cccc(C(F)(F)F)c1)Nc1nnc([C@H]2C[C@H](O)[C@@H](CO)O2)s1	/	-36	/	11%	30%	/
CNc1cccnc1C=NNC(N)=S	0.63µM*	-99*	1.3µM*	?	?	3.5µM*
O=S(=O)(NCCc1csc(-c2cccc(F)c2)n1)c1cc(F)ccc1F	-3%[46.1 µM]	-106*	/	-3%	-15%	/
Cc1nc(N)c(C#N)c(-c2cccnc2)c1C	9%	-70*	17%	-18%	-20%	13%
O=C(Nc1ccc(Oc2cccc3ccccc23)cc1)c1ccco1	?	-68*	?	-19%	/	?
CC(=O)Nc1ccc(-c2cn3ccsc3n2)cc1	?	77	-22%	-3%	-24%	6%
CCc1ccc(N2CC(C)Cn3c2nc2c3c(=O)[nH]c(=O)n2C)cc1 (stereo not drawn)	?	15	-10%[46.1 µM]	?	?	25µM*
O=C(Nc1cccc(NC(=O)c2sc3ccccc3c2Cl)c1)c1ccco1	0%	?	?	?	-8%	?
O=C(/C=C/NNC(=O)c1ccc(Cl)cc1)c1ccccc1	/	-16	/	-20%	-7%	8.9µM*
Cc1ccc(S(=O)(=O)c2nc(-c3ccccc3F)oc2N2CC(C)OC(C)C2)cc1 (stereo not drawn)	16µM*	-20	-17%	-6%	-11%	?
Clc1ccc(/C=C/c2nc3ccccc3[nH]2)cc1	?	?	8.2µM*	/	/	?
Cc1ccc(S(=O)(=O)NCCC(=O)NCCCSc2ccccc2)cc1	/	-75*	/	/	/	?
CC(=O)Nc1ccc(-c2nnc(SCc3ccccc3)n2C)cc1	/	/	/	-7%	-15%	/
COc1ccc(S(=O)(=O)n2nc(C)c(S(=O)(=O)N3CCCCC3)c2C)cc1	14%[46.1 µM]	3	/	-10%	-16%	/
Cc1oc(-c2ccc(Cl)cc2)nc1CN1CCC(C(=O)NCCCN2CCN(c3cccc(Cl)c3)CC2)CC1	?	?	?	14µM*	?	/
CCOC(=O)c1c(C)[nH]c(C)c1S(=O)(=O)N1CCCC(C(=O)Nc2cccc(C)n2)C1 (stereo not drawn)	5%[46.1 µM]	-6	/	-11%	-10%	/
O=C(c1ccc(Cl)cc1)C1CCCN(Cc2cccc3cnccc23)C1 (stereo not drawn)	/	-62*	/	/	/	?
SMILES	Lassa entry inh	HCMV antiviral	Marburg entry inh	Vaccinia Venus	VACV mCherry inh	HCV inh
CC(=O)O[C@]1(C(C)=O)CC[C@H]2[C@@H]3C[C@H](C)C4=CC(=O)CC[C@]4(C)[C@H]3CC[C@@]21C	?	56	-41%	-21%	-6%	?
CC(Oc1ccccc1)C(=O)Nc1ccc(C(=O)OCc2cc(=O)n3nc(C(C)C)sc3n2)cc1 (stereo not drawn)	?	29	/	-11%	-16%	/
Cc1cc2oc(=O)cc(C)c2cc1NC(=O)CCl	?	-100*	?	?	?	?
CC1Cc2cc(S(=O)(=O)N3CCC(C(=O)N(C)Cc4ccccc4)CC3)ccc2N1C(=O)C1CC1 (stereo not drawn)	/	-25	/	/	/	5.6µM*
COCCCNc1nc2c(c(=O)n(C)c(=O)n2C)n1Cc1cccc(OC)c1	-24%	22	-27%[46.1 µM]	-30%	/	?
C=C(C)C(=O)C=CC=Cc1ccccc1	?	/	-87%[14.2 µM]	/	/	/
O=C(Cc1csc(N2CCOCC2)n1)N/N=C/c1ccc(Cl)cc1Cl	?	2	?	/	/	11µM*
COC(=O)C[C@H]1c2cc(F)ccc2S(=O)(=O)N1C1CC1	/	/	/	-7%	-10%	/
O=C(Nc1sc2c(c1C(=O)O)CCC2)c1ccccc1	?	84	7.3µM*	/	/	3%
Cc1c(/C=N/NC(=O)c2cccnc2)c2ccccn2c1C(=O)c1ccc(F)cc1	0%	/	3%	/	/	-1%
COc1ccc(CCNC(=O)c2c(O)nc3c(C)cccn3c2=O)cc1OC	/	-9	0%[46.1 µM]	-10%	-9%	/
CCOC(=O)Nc1ccc2nc(Sc3ccc(Cl)cc3)sc2c1	/	-34	/	?	?	14µM*
COC(=O)CCc1ccc(OCC(O)CNC(C)C)cc1 (stereo not drawn)	/	-64*	/	-18%	i	9%
CCc1ccc(/C=C(/C#N)C(N)=S)cc1	12%	17	?	-1%	-13%	-7%
CCc1ccccc1NC(=O)CCCn1c(=O)c2cccn2c2ccccc21	?	10	/	-5%	-9%	/
COc1ccc(C(c2nnnn2-c2c(C)cccc2C)N2CCC(n3c(=O)[nH]c4ccccc43)CC2)cc1 (stereo not drawn)	/	-69*	/	-29%	-21%	/
COc1ccc2c(c1)C(C(Nc1ccc(C)cc1)c1ccc(Cl)cc1)C(=O)N2C (stereo not drawn)	/	39	/	/	/	/
Cc1cc2c(cc1C)CSC(c1ccccc1O)SC2	-23%	?	?	/	/	?
COc1ccc(S(=O)(=O)N2CCCCC2)cc1-n1cnnn1	0%	-11	?	1%	6%	18%
COc1ccc(Nc2ncnc3c2cnn3-c2cc(Cl)ccc2C)cc1OC	?	?	/	-15%	-15%	/
CC(C)(C)OC(=O)N1CCC(c2c(C(=O)NCc3ccco3)cnn2-c2ccc(F)cc2F)CC1	?	?	/	-3%	-10%	/
O=C(c1ccc(CS(=O)c2ccccc2Cl)o1)N1CCCCCC1 (stereo not drawn)	/	2	/	7%[7.34 µM]	2%[7.34 µM]	2%
CC(C)[C@H]1COCCS(=O)(=O)N1Cc1ccccc1-c1cccc2c1oc1ccccc12	/	-21	?	-29%	?	13µM*

Screens: PubChem BioAssay, National Center for Advancing Translational Sciences (NCATS)
